Hit rate of the full screen: of about 5,500 compounds, about 2,000 (36%) were called active. About 18% were inconclusive and are not listed. The list shows a part of the results. A number with no mark means an inactive call. No stated cut-off is given here; in the data, active means normalized growth mostly below about 0.91 (no sharp cut-off); inconclusive means no clear call, values can overlap the other calls; inactive means mostly above about 0.92.
Test: chemical genetic growth profiling, strain panel (AID 1159580);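 further: tested at 20 µM; growth read once vehicle control cultures reached saturation at 30 °C; 1 = growth at the plate median or of vehicle wells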
Conditions: S. cerevisiae deletion strains, growth OD

**Q.** For COc1cccc(OC)c1OCCNCC1CSc2ccccc2O1 (configuration not stated), which normalized growth (locus YAL040C, strain CLN3, stronger effect = lower value) is on record?
**A.** 1.01

**Q.** And the normalized growth (locus YDR363W, strain ESC2, stronger effect = lower value)?
**A.** 0.936

**Q.** And the normalized growth (locus YER002W, strain NOP16, stronger effect = lower value)?
**A.** 1.01

**Q.** What about the normalized growth (locus YJR075W, strain HOC1, stronger effect = lower value) of the same molecule?
**A.** 0.985

**Q.** And the normalized growth (locus YMR263W, strain SAP30, stronger effect = lower value)?
**A.** 0.995

**Q.** What about the normalized growth (locus YMR307W, strain GAS1, stronger effect = lower value) of the same molecule?
**A.** 1.01

**Q.** And the normalized growth (locus YNL175C, strain NOP13, stronger effect = lower value)?
**A.** 0.986

**Q.** And the normalized growth (locus YNL197C, strain WHI3, stronger effect = lower value)?
**A.** 1.02

**Q.** What about the normalized growth (locus YNL224C, strain SQS1, stronger effect = lower value) of the same molecule?
**A.** 1

**Q.** And the normalized growth (locus YOR083W, strain WHI5 (second series), stronger effect = lower value)?
**A.** 0.966

**Q.** What about the normalized growth (locus YPL241C, strain CIN2, stronger effect = lower value) of the same molecule?
**A.** 1

**Q.** For ONC(=Nc1ccccc1Cl)c1ccccc1Cl, which normalized growth (locus YAR019C, strain CDC15, stronger effect = lower value) is on record?
**A.** 0.999

**Q.** What about the normalized growth (locus YBL105C, strain PKC1, stronger effect = lower value) of the same molecule?
**A.** 0.987

**Q.** And the normalized growth (locus YBR135W, strain CKS1, stronger effect = lower value)?
**A.** 0.992

**Q.** And the normalized growth (locus YBR136W, strain MEC1, stronger effect = lower value)?
**A.** 0.986

**Q.** What about the normalized growth (locus YBR160W, strain CDC28, stronger effect = lower value) of the same molecule?
**A.** 0.993

**Q.** What about the normalized growth (locus YDL017W, strain CDC7, stronger effect = lower value) of the same molecule?
**A.** 0.988

**Q.** And the normalized growth (locus YDL028C, strain MPS1, stronger effect = lower value)?
**A.** 0.985

**Q.** And the normalized growth (locus YDL101C, strain DUN1, stronger effect = lower value)?
**A.** 0.993

**Q.** And the normalized growth (locus YDL108W, strain KIN28, stronger effect = lower value)?
**A.** 0.979

**Q.** And the normalized growth (locus YDL132W, strain cdc53, stronger effect = lower value)?
**A.** 0.997

**Q.** And the normalized growth (locus YDL214C, strain PRR2, stronger effect = lower value)?
**A.** 0.824

**Q.** And the normalized growth (locus YDR052C, strain DBF4, stronger effect = lower value)?
**A.** 0.983

**Q.** What about the normalized growth (locus YDR054C, strain cdc34, stronger effect = lower value) of the same molecule?
**A.** 0.992

**Q.** What about the normalized growth (locus YDR226W, strain ADK1, stronger effect = lower value) of the same molecule?
**A.** 0.987

**Q.** And the normalized growth (locus YDR477W, strain SNF1, stronger effect = lower value)?
**A.** 0.859

**Q.** And the normalized growth (locus YER123W, strain YCK3, stronger effect = lower value)?
**A.** 0.688

**Q.** And the normalized growth (locus YER133W, strain GLC7, stronger effect = lower value)?
**A.** 0.833

**Q.** What about the normalized growth (locus YFL009W, strain cdc4, stronger effect = lower value) of the same molecule?
**A.** 0.999

**Q.** What about the normalized growth (locus YFL029C, strain CAK1, stronger effect = lower value) of the same molecule?
**A.** 0.996

**Q.** What about the normalized growth (locus YFR003C, strain YPI1, stronger effect = lower value) of the same molecule?
**A.** 0.989

**Q.** What about the normalized growth (locus YFR019W, strain FAB1, stronger effect = lower value) of the same molecule?
**A.** 0.714 (active)

**Q.** And the normalized growth (locus YFR028C, strain CDC14, stronger effect = lower value)?
**A.** 0.997

**Q.** And the normalized growth (locus YGR040W, strain KSS1, stronger effect = lower value)?
**A.** 0.81

**Q.** What about the normalized growth (locus YGR052W, strain FMP48, stronger effect = lower value) of the same molecule?
**A.** 0.786

**Q.** What about the normalized growth (locus YGR092W, strain DBF2, stronger effect = lower value) of the same molecule?
**A.** 0.839

**Q.** What about the normalized growth (locus YHR030C, strain SLT2, stronger effect = lower value) of the same molecule?
**A.** 0.731 (active)

**Q.** What about the normalized growth (locus YHR079C, strain IRE1, stronger effect = lower value) of the same molecule?
**A.** 0.889

**Q.** What about the normalized growth (locus YHR082C, strain KSP1, stronger effect = lower value) of the same molecule?
**A.** 0.829

**Q.** And the normalized growth (locus YHR205W, strain SCH9, stronger effect = lower value)?
**A.** 0.875

**Q.** And the normalized growth (locus YIL147C, strain SLN1, stronger effect = lower value)?
**A.** 0.983

**Q.** And the normalized growth (locus YJL095W, strain BCK1, stronger effect = lower value)?
**A.** 0.697

**Q.** What about the normalized growth (locus YJL128C, strain PBS2, stronger effect = lower value) of the same molecule?
**A.** 0.95

**Q.** And the normalized growth (locus YJL157C, strain FAR1, stronger effect = lower value)?
**A.** 0.785

**Q.** And the normalized growth (locus YJR016C, strain ILV3, stronger effect = lower value)?
**A.** 0.986

**Q.** And the normalized growth (locus YJR066W, strain TOR1 (second series), stronger effect = lower value)?
**A.** 0.729

**Q.** And the normalized growth (locus YJR066W, strain TOR1, stronger effect = lower value)?
**A.** 0.769

**Q.** And the normalized growth (locus YKL048C, strain ELM1, stronger effect = lower value)?
**A.** 0.922

**Q.** And the normalized growth (locus YKL067W, strain YNK1, stronger effect = lower value)?
**A.** 0.817

**Q.** What about the normalized growth (locus YKL101W, strain HSL1, stronger effect = lower value) of the same molecule?
**A.** 0.854

**Q.** What about the normalized growth (locus YKL193C, strain SDS22, stronger effect = lower value) of the same molecule?
**A.** 1

**Q.** And the normalized growth (locus YKL203C, strain TOR2, stronger effect = lower value)?
**A.** 0.891

**Q.** What about the normalized growth (locus YLR113W, strain HOG1, stronger effect = lower value) of the same molecule?
**A.** 0.839 (active)

**Q.** What about the normalized growth (locus YLR133W, strain CKI1, stronger effect = lower value) of the same molecule?
**A.** 0.841

**Q.** And the normalized growth (locus YLR403W, strain SFP1, stronger effect = lower value)?
**A.** 0.832

**Q.** And the normalized growth (locus YML070W, strain DAK1, stronger effect = lower value)?
**A.** 0.786

**Q.** And the normalized growth (locus YMR001C, strain CDC5, stronger effect = lower value)?
**A.** 0.996

**Q.** And the normalized growth (locus YMR205C, strain PFK2 (second series), stronger effect = lower value)?
**A.** 0.83

**Q.** And the normalized growth (locus YMR277W, strain FCP1, stronger effect = lower value)?
**A.** 1

**Q.** And the normalized growth (locus YNL006W, strain LST8, stronger effect = lower value)?
**A.** 0.997

**Q.** And the normalized growth (locus YNL020C, strain ARK1, stronger effect = lower value)?
**A.** 0.809

**Q.** What about the normalized growth (locus YNL161W, strain CBK1, stronger effect = lower value) of the same molecule?
**A.** 0.994

**Q.** And the normalized growth (locus YNL183C, strain NPR1, stronger effect = lower value)?
**A.** 0.86

**Q.** What about the normalized growth (locus YNL207W, strain RIO2, stronger effect = lower value) of the same molecule?
**A.** 0.99

**Q.** What about the normalized growth (locus YNL222W, strain SSU72, stronger effect = lower value) of the same molecule?
**A.** 0.993

**Q.** What about the normalized growth (locus YNL307C, strain MCK1 (second series), stronger effect = lower value) of the same molecule?
**A.** 0.811

**Q.** And the normalized growth (locus YOL078W, strain AVO1, stronger effect = lower value)?
**A.** 0.993

**Q.** And the normalized growth (locus YOL136C, strain PFK27, stronger effect = lower value)?
**A.** 0.806

**Q.** What about the normalized growth (locus YOR061W, strain CKA2, stronger effect = lower value) of the same molecule?
**A.** 0.69

**Q.** And the normalized growth (locus YOR119C, strain RIO1, stronger effect = lower value)?
**A.** 0.886

**Q.** And the normalized growth (locus YOR231W, strain MKK1, stronger effect = lower value)?
**A.** 0.836

**Q.** What about the normalized growth (locus YOR329C, strain SCD5, stronger effect = lower value) of the same molecule?
**A.** 0.998

**Q.** And the normalized growth (locus YPL031C, strain PHO85, stronger effect = lower value)?
**A.** 0.824

**Q.** What about the normalized growth (locus YPL153C, strain RAD53, stronger effect = lower value) of the same molecule?
**A.** 0.777

**Q.** What about the normalized growth (locus YPL204W, strain HRR25, stronger effect = lower value) of the same molecule?
**A.** 0.859

**Q.** And the normalized growth (locus YPL209C, strain IPL1, stronger effect = lower value)?
**A.** 0.992

**Q.** What about the normalized growth (locus YPL256C, strain CLN2, stronger effect = lower value) of the same molecule?
**A.** 0.904

**Q.** And the normalized growth (locus YPR025C, strain CCL1, stronger effect = lower value)?
**A.** 0.993

**Q.** What about the normalized growth (locus YPR106W, strain ISR1, stronger effect = lower value) of the same molecule?
**A.** 0.99

**Q.** What about the normalized growth (locus YPR111W, strain DBF20, stronger effect = lower value) of the same molecule?
**A.** 0.994

**Q.** And the normalized growth (strain NNK1, stronger effect = lower value)?
**A.** 0.992

**Q.** What about the normalized growth (strain TSCII, stronger effect = lower value) of the same molecule?
**A.** 0.991
